The values that follow come from ChEMBL document CHEMBL2218924, “A broad activity screen in support of a chemogenomic map for kinase signalling research and drug discovery” (Biochem J, 2013).

Assay [1] deals with T1, Muscle, skeletal receptor tyrosine-protein kinase (Homo sapiens) (UniProt O15146).
T1 sequence (whole entry): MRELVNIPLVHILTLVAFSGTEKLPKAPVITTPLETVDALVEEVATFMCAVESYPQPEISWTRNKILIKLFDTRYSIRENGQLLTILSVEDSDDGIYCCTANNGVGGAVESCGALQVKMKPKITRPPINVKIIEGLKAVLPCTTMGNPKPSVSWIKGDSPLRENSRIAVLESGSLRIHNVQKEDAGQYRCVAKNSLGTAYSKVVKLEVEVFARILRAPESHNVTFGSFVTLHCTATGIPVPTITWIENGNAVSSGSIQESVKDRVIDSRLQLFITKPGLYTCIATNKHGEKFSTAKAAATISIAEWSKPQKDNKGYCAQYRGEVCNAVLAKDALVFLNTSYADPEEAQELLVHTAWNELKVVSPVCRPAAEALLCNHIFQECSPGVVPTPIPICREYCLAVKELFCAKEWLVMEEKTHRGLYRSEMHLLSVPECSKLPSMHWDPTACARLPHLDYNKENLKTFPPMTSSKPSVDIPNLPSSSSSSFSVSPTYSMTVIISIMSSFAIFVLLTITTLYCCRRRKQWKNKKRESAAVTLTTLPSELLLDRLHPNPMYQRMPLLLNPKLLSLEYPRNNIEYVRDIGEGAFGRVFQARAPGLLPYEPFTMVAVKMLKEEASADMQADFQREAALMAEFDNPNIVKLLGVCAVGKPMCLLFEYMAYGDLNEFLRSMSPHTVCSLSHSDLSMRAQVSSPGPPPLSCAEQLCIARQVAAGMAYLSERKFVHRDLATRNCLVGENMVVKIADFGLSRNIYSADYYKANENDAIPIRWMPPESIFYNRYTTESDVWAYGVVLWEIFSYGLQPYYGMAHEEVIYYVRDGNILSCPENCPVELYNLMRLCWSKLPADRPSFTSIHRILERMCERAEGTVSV
The settings on record: at 1 µM.

In assay [2] the target is T1, Muscle, skeletal receptor tyrosine-protein kinase (Homo sapiens). To be noted: at 10 µM.
Assay [3] has as its target T2, Serine/threonine-protein kinase Nek11 (Homo sapiens) (UniProt Q8NG66).
T2 sequence (whole entry): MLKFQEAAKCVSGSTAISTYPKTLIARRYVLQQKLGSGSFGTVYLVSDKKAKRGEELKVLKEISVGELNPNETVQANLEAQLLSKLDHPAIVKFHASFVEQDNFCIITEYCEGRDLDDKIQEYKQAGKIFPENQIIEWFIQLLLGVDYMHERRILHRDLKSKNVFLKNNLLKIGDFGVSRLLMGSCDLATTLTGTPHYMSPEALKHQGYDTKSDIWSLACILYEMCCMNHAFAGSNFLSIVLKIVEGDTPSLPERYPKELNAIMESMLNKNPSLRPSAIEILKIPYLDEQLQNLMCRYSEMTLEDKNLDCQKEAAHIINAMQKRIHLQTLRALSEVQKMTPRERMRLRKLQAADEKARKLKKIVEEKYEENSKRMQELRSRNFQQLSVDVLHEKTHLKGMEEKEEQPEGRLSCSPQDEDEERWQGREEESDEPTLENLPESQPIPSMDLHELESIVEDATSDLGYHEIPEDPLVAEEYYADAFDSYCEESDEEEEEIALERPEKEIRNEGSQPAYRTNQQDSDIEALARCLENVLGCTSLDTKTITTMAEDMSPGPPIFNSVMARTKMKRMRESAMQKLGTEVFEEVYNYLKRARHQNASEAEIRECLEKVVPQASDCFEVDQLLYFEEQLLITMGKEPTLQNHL
The settings on record: at 1 µM.

The target of assay [4] is T2, Serine/threonine-protein kinase Nek11 (Homo sapiens). The settings on record: at 10 µM.
Assay [5] has as its target T3, Serine/threonine-protein kinase Nek2 (Homo sapiens) (UniProt P51955).
T3 sequence (whole entry): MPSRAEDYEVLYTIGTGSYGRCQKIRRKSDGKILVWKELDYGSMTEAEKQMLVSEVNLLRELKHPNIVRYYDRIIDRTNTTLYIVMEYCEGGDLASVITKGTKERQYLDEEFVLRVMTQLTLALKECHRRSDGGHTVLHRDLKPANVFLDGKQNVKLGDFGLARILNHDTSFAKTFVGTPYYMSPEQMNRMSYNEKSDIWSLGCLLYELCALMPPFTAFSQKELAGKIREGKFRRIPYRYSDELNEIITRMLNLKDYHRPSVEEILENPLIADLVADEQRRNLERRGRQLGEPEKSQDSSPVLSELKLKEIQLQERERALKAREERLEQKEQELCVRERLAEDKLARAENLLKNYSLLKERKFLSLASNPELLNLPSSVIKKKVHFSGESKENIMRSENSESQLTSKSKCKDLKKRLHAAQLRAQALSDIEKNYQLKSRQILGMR
The settings on record: at 1 µM.

In assay [6] the target is T3, Serine/threonine-protein kinase Nek2 (Homo sapiens). The settings on record: at 10 µM.
Assay [7] has as its target T4, Serine/threonine-protein kinase Nek3 (Homo sapiens) (UniProt P51956).
T4 sequence (whole entry): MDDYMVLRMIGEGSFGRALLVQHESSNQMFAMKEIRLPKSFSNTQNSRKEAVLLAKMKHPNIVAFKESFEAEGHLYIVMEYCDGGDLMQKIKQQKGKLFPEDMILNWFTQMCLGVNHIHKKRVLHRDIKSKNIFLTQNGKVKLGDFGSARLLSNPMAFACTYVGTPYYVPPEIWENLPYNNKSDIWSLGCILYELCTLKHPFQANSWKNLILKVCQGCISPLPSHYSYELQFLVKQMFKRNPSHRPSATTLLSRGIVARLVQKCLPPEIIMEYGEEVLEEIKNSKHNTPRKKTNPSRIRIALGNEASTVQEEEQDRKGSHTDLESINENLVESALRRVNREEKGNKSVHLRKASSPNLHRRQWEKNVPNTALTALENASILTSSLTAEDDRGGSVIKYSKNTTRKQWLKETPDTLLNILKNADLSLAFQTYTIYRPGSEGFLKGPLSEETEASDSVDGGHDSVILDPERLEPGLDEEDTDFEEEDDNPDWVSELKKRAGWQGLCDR
The settings on record: at 1 µM.

In assay [8] the target is T4, Serine/threonine-protein kinase Nek3 (Homo sapiens). The settings on record: at 10 µM.
Assay [9] concerns the target Serine/threonine-protein kinase tousled-like 2 (Homo sapiens) (UniProt Q86UE8). The settings on record: at 1 µM.
The target is the same in assay [10]. The settings on record: at 10 µM.
In assay [11] the target is T5, Testis-specific serine/threonine-protein kinase 1 (Homo sapiens) (UniProt Q9BXA7).
T5 sequence (whole entry): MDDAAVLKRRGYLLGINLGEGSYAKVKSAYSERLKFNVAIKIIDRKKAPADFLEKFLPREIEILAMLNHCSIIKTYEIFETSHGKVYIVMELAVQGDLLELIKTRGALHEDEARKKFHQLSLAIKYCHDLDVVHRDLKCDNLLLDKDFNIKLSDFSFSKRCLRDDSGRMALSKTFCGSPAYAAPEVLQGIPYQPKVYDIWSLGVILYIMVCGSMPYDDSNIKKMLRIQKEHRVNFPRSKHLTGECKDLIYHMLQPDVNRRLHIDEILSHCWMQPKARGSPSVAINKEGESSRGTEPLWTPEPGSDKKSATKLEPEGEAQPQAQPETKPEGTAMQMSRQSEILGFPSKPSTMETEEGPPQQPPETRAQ
To be noted: at 1 µM.

Assay [12] addresses T5, Testis-specific serine/threonine-protein kinase 1 (Homo sapiens). To be noted: at 10 µM.
The target in assay [13] is T6, Testis-specific serine/threonine-protein kinase 2 (Homo sapiens) (UniProt Q96PF2).
T6 sequence (whole entry): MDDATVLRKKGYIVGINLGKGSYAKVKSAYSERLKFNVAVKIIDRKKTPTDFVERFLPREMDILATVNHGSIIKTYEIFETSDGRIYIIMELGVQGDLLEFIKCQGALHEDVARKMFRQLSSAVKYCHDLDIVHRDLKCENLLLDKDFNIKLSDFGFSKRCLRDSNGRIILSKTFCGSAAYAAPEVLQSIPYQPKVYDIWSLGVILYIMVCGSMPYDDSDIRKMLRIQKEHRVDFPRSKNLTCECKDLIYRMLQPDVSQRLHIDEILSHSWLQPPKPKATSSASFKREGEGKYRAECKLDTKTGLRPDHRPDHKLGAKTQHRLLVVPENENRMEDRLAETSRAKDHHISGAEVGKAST
The settings on record: at 10 µM.

The target in assay [14] is T7, Tyrosine-protein kinase Tec (Homo sapiens) (UniProt P42680).
T7 sequence (whole entry): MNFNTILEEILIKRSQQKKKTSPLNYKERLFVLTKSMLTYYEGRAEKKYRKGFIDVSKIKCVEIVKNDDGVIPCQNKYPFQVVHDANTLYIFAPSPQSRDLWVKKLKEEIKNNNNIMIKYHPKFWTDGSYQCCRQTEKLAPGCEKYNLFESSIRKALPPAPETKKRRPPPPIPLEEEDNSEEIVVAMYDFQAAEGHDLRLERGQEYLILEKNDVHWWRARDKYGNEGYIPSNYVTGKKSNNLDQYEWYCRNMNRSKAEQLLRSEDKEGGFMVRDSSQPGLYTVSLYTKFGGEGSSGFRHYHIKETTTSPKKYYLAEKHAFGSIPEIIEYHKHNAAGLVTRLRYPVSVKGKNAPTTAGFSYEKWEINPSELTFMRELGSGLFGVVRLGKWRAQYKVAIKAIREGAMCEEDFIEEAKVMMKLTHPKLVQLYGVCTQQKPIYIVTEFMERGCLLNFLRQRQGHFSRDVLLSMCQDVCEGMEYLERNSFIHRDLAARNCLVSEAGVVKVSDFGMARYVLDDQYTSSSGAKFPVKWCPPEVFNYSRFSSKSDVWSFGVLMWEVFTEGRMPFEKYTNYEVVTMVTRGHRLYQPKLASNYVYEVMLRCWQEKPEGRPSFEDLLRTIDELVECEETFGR
To be noted: at 1 µM.

Assay [15] deals with T7, Tyrosine-protein kinase Tec (Homo sapiens). The settings on record: at 10 µM.
For assay [16], the target named is High affinity nerve growth factor receptor (Homo sapiens) (UniProt P04629). The settings on record: at 1 µM.
Sequence of High affinity nerve growth factor receptor (Homo sapiens) (P04629 33-796 limits assumed): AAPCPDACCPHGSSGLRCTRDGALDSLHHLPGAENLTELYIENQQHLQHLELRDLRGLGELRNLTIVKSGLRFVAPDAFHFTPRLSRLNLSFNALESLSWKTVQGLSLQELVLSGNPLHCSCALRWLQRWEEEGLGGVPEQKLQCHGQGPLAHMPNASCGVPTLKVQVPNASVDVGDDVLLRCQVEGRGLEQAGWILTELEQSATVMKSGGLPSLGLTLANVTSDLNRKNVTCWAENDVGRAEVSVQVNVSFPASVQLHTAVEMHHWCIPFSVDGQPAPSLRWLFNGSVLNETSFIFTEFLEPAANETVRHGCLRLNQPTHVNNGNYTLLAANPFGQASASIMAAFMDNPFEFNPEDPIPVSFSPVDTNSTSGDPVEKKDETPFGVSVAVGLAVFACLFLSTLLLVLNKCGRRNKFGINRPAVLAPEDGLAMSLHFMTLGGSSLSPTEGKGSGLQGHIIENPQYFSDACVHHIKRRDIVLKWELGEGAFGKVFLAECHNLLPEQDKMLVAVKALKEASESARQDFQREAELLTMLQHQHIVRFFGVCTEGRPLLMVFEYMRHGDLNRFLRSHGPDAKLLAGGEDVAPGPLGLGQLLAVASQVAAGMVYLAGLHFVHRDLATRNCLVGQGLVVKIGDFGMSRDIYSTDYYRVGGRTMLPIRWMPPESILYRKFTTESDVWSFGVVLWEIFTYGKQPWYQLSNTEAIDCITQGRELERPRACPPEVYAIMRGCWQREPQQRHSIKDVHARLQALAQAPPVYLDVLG
Assay [17] shares this target. To be noted: at 10 µM.
In assay [18] the target is BDNF/NT-3 growth factors receptor (Homo sapiens) (UniProt Q16620). To be noted: at 1 µM.
Sequence of BDNF/NT-3 growth factors receptor (Homo sapiens) (Q16620 32-822 limits assumed): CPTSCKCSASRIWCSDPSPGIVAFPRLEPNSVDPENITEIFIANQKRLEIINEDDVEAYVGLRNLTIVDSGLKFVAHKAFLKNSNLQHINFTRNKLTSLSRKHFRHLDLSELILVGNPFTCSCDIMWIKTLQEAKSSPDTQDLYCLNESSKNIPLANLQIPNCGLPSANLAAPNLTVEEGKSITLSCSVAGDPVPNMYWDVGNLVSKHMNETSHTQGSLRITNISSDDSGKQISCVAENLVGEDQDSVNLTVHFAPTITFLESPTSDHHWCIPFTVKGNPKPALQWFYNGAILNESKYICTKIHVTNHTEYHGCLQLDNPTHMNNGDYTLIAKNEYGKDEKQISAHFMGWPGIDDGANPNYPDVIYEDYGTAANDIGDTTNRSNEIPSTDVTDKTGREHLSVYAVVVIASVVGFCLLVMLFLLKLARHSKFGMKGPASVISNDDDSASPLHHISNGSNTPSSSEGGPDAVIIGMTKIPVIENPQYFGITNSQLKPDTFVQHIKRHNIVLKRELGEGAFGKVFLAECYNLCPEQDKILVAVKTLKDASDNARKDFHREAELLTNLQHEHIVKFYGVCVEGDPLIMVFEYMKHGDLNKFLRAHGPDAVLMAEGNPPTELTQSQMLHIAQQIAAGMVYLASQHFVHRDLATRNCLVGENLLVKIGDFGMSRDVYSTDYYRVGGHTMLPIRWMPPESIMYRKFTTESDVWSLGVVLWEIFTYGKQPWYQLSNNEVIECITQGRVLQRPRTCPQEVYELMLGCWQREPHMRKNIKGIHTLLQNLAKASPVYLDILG
Assay [19] concerns the target Angiopoietin-1 receptor (Homo sapiens) (UniProt Q02763). The settings on record: at 1 µM.
The target is the same in assay [20]. To be noted: at 10 µM.

Sequence of Angiopoietin-1 receptor (Homo sapiens) (Q02763 whole entry): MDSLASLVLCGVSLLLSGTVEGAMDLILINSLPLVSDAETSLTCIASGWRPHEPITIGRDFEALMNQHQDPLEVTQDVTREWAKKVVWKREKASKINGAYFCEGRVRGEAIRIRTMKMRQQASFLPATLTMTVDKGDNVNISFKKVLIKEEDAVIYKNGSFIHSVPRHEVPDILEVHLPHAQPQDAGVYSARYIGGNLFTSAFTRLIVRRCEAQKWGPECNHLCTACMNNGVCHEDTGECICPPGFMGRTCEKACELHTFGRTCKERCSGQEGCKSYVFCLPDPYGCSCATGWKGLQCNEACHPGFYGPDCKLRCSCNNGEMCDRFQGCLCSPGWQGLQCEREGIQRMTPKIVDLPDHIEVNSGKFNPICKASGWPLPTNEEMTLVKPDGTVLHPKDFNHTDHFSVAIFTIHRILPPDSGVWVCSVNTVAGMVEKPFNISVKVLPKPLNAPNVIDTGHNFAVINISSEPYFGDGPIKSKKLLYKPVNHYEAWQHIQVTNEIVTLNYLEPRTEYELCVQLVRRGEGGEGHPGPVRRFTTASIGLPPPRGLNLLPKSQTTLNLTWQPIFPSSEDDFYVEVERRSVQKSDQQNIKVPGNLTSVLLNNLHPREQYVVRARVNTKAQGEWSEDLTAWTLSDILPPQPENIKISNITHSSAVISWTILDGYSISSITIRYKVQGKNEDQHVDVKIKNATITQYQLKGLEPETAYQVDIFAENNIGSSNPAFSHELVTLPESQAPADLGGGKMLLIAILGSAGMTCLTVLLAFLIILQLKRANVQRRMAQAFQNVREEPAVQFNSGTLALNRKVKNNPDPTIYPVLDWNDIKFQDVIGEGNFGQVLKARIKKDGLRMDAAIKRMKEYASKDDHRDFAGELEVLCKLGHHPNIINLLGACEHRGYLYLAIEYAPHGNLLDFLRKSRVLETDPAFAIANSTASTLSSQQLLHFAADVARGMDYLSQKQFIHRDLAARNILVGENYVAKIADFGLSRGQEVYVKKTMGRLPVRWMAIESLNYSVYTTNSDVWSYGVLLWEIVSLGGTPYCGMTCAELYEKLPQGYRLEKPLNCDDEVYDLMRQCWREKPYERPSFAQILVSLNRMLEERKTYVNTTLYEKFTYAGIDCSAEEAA
Sequence of Serine/threonine-protein kinase tousled-like 2 (Homo sapiens) (Q86UE8 whole entry, looked up): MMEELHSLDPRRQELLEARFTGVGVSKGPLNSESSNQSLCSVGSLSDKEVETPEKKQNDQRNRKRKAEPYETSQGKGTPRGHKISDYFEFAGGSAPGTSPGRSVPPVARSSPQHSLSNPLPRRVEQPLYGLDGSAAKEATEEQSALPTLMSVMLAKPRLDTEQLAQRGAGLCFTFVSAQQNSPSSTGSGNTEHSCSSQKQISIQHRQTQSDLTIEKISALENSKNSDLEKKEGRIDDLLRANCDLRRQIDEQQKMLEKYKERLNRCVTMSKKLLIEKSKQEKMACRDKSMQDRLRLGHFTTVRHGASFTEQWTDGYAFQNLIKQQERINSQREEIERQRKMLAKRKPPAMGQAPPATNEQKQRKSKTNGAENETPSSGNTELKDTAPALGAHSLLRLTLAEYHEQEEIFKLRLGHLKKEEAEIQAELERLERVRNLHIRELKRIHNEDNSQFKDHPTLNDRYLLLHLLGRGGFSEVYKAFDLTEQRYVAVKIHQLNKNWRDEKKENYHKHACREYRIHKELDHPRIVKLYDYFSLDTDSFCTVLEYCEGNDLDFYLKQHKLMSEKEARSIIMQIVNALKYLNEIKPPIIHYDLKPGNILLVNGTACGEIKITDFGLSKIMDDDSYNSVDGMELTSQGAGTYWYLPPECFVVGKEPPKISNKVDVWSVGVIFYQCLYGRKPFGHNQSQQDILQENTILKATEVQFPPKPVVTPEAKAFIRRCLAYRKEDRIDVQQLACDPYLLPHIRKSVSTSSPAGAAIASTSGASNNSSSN

As usually defined, the residual activity is the signal under treatment as a percentage of the control signal. Turning to `Cn1sc(=O)n(Cc2ccccc2)c1=O`, the residual activity in [1] came out at 73%; in assay [2] it was 86%; in assay [3], 43%; in assay [4], 62%; in [5], 95%; in assay [6], 87%. Moreover, the residual activity was determined as 83% in assay [7]; 97% in assay [8]; 84% in [9]; 80% in assay [10]; 63% in assay [11]; 80% in [12]. For the same compound, the residual activity in assay [13] was 84%; in assay [14] it was 97%; in [15], 75%; in [16] it was 81%; in assay [17] it was 68%.

On to `O=C1Cc2c([nH]c3ccc([N+](=O)[O-])cc23)-c2ccccc2N1`, for which the residual activity in assay [1] is 70%; in assay [2], 72%; in [3] it was 74%; in assay [4], 79%; in assay [14], 79%; in assay [15], 72%. Also, the results for the residual activity in [16] and in [17] were 72% and 63%, respectively.

As to `COc1ccc(-c2cnc3c(-c4ccsc4)cnn3c2)cc1`, the residual activity in assay [11] stood at 98%; in assay [12] it was 96%; in [16], 76%; in assay [17], 88%; in [18], 66%.

In the case of `CC(C)(C)c1nc2c3ccc(F)cc3c3c(=O)[nH]ccc3c2[nH]1`, the residual activity in assay [3] came out at 98%; in [4], 55%; in assay [6] it was 102%; in [11], 42%; in [12] it was 60%; in assay [19], 78%. Also, the residual activity in assay [20] was found to be 64%; in assay [16], 3%; in assay [17], 6%; in assay [18] it was 71%.

As to `O=c1cc(N2CCOCC2)oc2c(-c3ccccc3)cccc12`, the residual activity was found to be 81% in assay [5]; 68% in assay [13]; 71% in assay [19]; 64% in [20]; 79% in assay [16]; 71% in assay [17].

As for `Cc1cc(C)c(/C=C2\C(=O)Nc3ccccc32)[nH]1`, the residual activity in assay [2] was determined as 12%; in assay [4] it was 98%; in assay [8] it was 106%; in assay [9], 105%; in assay [10] it was 62%; in assay [12] it was 75%. The residual activity came out at 100% in assay [14]; 74% in assay [19]; 82% in [20]; 1% in [16]; 0% in [17]; 40% in assay [18].

`COc1cc2ncnc(Nc3cccc(Cl)c3)c2cc1OC`: the residual activity in assay [1] came to 121%; in assay [2], 101%; in assay [6] it was 111%; in assay [7], 111%; in assay [9] it was 119%; in assay [10], 101%. Also, the residual activity is 80% in [12]; 43% in assay [15]; 111% in assay [19]; 83% in assay [20]; 88% in assay [16]; 55% in assay [17]. Besides, the residual activity in assay [18] turned out to be 50%.

Consider `Nc1nc(Nc2ccc(S(N)(=O)=O)cc2)nn1C(=O)c1c(F)cccc1F`, for which the residual activity was found to be 20% in assay [2]; 56% in [3]; 96% in assay [5]; 70% in assay [6]; 71% in assay [8]; 68% in [9]. The residual activity in [10] was 17%; in assay [13], 76%; in [14], 82%; in assay [15] it was 34%; in assay [19], 36%; in assay [20], 0%. In addition, the figures for the residual activity in assay [16], in assay [17] and in [18] were 41%, 5% and 54%, respectively.

Regarding `Oc1cccc(-c2nc(N3CCOCC3)c3oc4ncccc4c3n2)c1`, the residual activity in assay [3] was 98%; in assay [4] it was 98%; in assay [7] it was 117%; in assay [8], 69%; in assay [10], 95%; in assay [13], 74%. Further, the residual activity in assay [19] came out at 80%; in [20], 59%; in assay [16], 93%; in assay [17], 118%.
